Inconclusive results are not listed. The source made the active and inactive calls. How the source made its calls: active means hit-call score of the fitted dose curve at least 0.9, where 1 is the maximum; inconclusive means response in the unintended direction; inactive means score below 0.9.

Oxysterols receptor LXR-beta (Homo sapiens), sequence (P55055 whole entry, looked up, the tested form may be a part): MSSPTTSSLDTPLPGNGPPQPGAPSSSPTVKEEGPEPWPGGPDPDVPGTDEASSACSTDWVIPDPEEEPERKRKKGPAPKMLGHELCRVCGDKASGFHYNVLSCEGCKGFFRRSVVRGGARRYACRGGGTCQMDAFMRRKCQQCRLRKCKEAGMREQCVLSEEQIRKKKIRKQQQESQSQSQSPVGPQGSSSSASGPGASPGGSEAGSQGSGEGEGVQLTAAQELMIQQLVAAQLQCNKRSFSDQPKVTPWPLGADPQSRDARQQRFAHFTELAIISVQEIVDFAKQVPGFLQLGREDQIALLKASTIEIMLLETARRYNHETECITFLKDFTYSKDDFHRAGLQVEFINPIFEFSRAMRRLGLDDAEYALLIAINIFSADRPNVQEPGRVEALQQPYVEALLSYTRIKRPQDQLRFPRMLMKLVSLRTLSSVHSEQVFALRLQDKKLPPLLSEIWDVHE

The first assay deals with Oxysterols receptor LXR-alpha (Homo sapiens) (UniProt Q13133). Nature of the assay: ATG_LXRa_TRANS: Attagene TRANS-FACTORIAL HepG2 Assay for human Liver X Receptor alpha (LXRa) (AID 2282980). Conditions: HepG2 Attagene TRANS reporter, LXRa transactivation. In short, it runs like this: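 Transient HepG2 transfectants, 24 h dosing, RT-PCR/CE mRNA reporter quantitation; gain-of-signal vs DMSO.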
Oxysterols receptor LXR-alpha (Homo sapiens), sequence (Q13133 whole entry, looked up): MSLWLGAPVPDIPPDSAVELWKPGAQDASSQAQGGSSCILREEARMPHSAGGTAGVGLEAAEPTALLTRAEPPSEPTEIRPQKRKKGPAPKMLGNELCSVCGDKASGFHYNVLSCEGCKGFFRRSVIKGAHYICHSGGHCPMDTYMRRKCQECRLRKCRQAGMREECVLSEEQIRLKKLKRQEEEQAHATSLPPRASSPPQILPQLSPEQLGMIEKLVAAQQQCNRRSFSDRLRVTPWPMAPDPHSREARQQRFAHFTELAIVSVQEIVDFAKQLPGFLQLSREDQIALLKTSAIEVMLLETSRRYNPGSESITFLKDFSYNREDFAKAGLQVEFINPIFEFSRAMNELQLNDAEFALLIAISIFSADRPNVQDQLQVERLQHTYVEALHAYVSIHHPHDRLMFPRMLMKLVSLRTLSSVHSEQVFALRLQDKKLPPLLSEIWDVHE
For `CCN(CCO)S(=O)(=O)C(F)(F)C(F)(F)C(F)(F)C(F)(F)C(F)(F)C(F)(F)C(F)(F)C(F)(F)F`, the result was inactive.
For the compound `O=C=NCc1cccc(CN=C=O)c1`, the result was inactive.
Turning to `O=C1OC(=O)c2ccc3c4c(ccc1c24)C(=O)OC3=O`, the call was inactive.
As for `C#CC(O)CCC` (stereo not given), the result was inactive.
For the compound `N#CCCOCCC#N`, the compound was classed as inactive.
Same read-out and setting: the same measure for `CC(O)C#CC(C)O` (stereo not given): “inactive”; for `O=C(Cl)C(F)(F)C(F)(F)C(F)(F)C(F)(F)C(F)(F)C(F)(F)C(F)(F)F`: “inactive”; for `O=C(F)C1(F)C(F)(F)C(F)(F)C(F)(F)C(F)(F)C1(F)F`: “inactive”.
For `CC1=CCC(=O)O1`, the compound was classed as inactive.
Regarding `CC1=CC2C3C=CC(C3)C2C1C` (stereo not given), the result was inactive.
As for `O=C1c2c(O)ccc(Nc3ccc(CCO)cc3)c2C(=O)c2c([N+](=O)[O-])ccc(O)c21`, the compound was classed as inactive.
On to `O=C(O)C(F)(F)OC(F)(F)C(F)(F)OC(F)(F)C(F)(F)OC(F)(F)F`, for which the compound was called inactive.
Turning to `N#Cc1ccccc1O`, the result was inactive.
On the same count and under the same terms, the same measure for `CC(C)(C)C(=O)C1C(=O)c2ccccc2C1=O`: “inactive”; for `O=S(=O)(Cl)C(F)(F)C(F)(F)C(F)(F)C(F)(F)C(F)(F)C(F)(F)C(F)(F)C(F)(F)F`: “inactive”.
Still for that read-out and setting: the same measure for `COCCC(=O)OC`: “inactive”.

For another assay, the target named is Oxysterols receptor LXR-beta (Homo sapiens) (UniProt P55055). Nature of the assay: ATG_LXRb_TRANS: Attagene TRANS-FACTORIAL HepG2 Assay for human Liver X Receptor beta (LXRb) (AID 2282981). Conditions: HepG2 Attagene TRANS GAL4-LXRb reporter, mRNA. An outline of the steps:
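Liver-derived HepG2 cells transfected with Gal4-responsive reporters were dosed for 24 h. Activation was scored as rise in reporter mRNA, by RT-PCR and capillary electrophoresis, above DMSO baseline.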
For `CCN(CCO)S(=O)(=O)C(F)(F)C(F)(F)C(F)(F)C(F)(F)C(F)(F)C(F)(F)C(F)(F)C(F)(F)F`, the call was inactive.
With `O=C=NCc1cccc(CN=C=O)c1`, the compound was classed as inactive.
For the compound `CC(C)(C)c1cc(CCC(=O)OCC(COC(=O)CCc2cc(C(C)(C)C)c(O)c(C(C)(C)C)c2)(COC(=O)CCc2cc(C(C)(C)C)c(O)c(C(C)(C)C)c2)COC(=O)CCc2cc(C(C)(C)C)c(O)c(C(C)(C)C)c2)cc(C(C)(C)C)c1O`, the compound was classed as inactive.
As to `C#CC(O)CCC` (stereo not given), the call was inactive.
`N#CCCOCCC#N`: the call was inactive.
The same measure, in the same setting: the same measure for `O=C(O)C(F)(F)C(F)(F)C(F)(F)C(=O)O`: “inactive”.
As for `O=C=Nc1cccc2c(N=C=O)cccc12`, the call was inactive.
With `O=C(Cl)C(F)(F)C(F)(F)C(F)(F)C(F)(F)C(F)(F)C(F)(F)C(F)(F)F`, the compound was classed as inactive.
As for `O=C(F)C1(F)C(F)(F)C(F)(F)C(F)(F)C(F)(F)C1(F)F`, the outcome was inactive.
As for `CC1=CCC(=O)O1`, the compound was classed as inactive.
In the case of `O=C1c2c(O)ccc(Nc3ccc(CCO)cc3)c2C(=O)c2c([N+](=O)[O-])ccc(O)c21`, the result was inactive.
In the case of `CCN(CC)c1ccc(C=O)cc1`, the result was inactive.
On to `CC(C)(C)C(=O)C1C(=O)c2ccccc2C1=O`, for which the compound was called inactive.
Regarding `Brc1ccccn1`, the compound was called inactive.

These data come from PubChem BioAssay (EPA / NIEHS).
